Screens deposited in PubChem BioAssay by National Center for Advancing Translational Sciences (NCATS).
An excerpt weighted towards active compounds, which were near 17% of everything screened.
TDP1 inh: blocks human tyrosyl-DNA phosphodiesterase 1. Q9NUW8. recombinant TDP1, AlphaScreen DNA substrate cleavage. Potency, µM (doses to about 130 µM), for the others: at the highest dose activity change, negative = inhibition, hits mostly inhibitors. 350,000 tested, 0.28% active. AID 485290; note: % is set by controls: 0 for no effect and ±100 for the full control effect; nearly all actives have a fitted effect of over 40% in size
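Recombinant E. coli-expressed Tdp1 (1 nM) preincubated with compound 15 min at RT, then 5'-biotin/3'-phosphotyrosine-FITC DNA substrate (15 nM) added for 5 min. AlphaScreen beads (10 ug/ml) added, 10 min RT; tyrosine-FITC cleavage read as signal loss.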
TDP1 cell noCPT: qHTS for Inhibitors of human tyrosyl-DNA phosphodiesterase 1 (TDP1): qHTS in cells in absence of CPT | DT40 Tdp1-/- hTDP1 cells, no CPT, ATP luminescence, 48 h | Potency, µM (highest dose often 46.2 µM), without a hit: top-dose activity change, negative = growth inhibition, hits mostly inhibitors | 420,000 tested, 15% active | AID 686978, 2013; note: % is set by controls: 0 for no effect and ±100 for the full control effect; nearly all actives have a fitted effect of over 55% in size
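Seeded 400 DT40-hTDP1 cells/well (vehicle DMSO, no 20 nM CPT); pinned compounds; ≥48 hr at 37 °C; CellTiter-Glo luminescence as viability measure.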
ClpP mod: qHTS Assay for Activators of ClpP; purified B. subtilis ClpP, FRET peptide cleavage, 20 min; Potency, µM (highest dose often 57.5 µM), for inactives: top-dose activity change, negative = active; 340,000 tested, 1.9% active; AID 651965, 2013; active = well fitted falling curve with a large enough effect; inconclusive = small, poorly fitted or top-dose-only effect; inactive = no such curve, though single readings can be large or run the other way; note: the source files actives as falling curves though it sought activators and does not explain the sign; nearly all actives have a fitted effect of over 65% in size
Target sequence (P80244 whole entry, looked up): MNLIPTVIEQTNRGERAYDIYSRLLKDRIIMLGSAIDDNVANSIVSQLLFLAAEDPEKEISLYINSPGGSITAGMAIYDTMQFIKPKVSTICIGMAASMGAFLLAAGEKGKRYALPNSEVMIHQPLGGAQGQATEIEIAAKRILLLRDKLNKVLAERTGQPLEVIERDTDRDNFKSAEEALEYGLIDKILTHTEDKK
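Buffer: 100 mM Tris/HCl pH8, 100 mM KCl, 0.05% low protease BSA, 2.5% glycerol, 0.01% Tween-20. ClpP 10 microg/mL final; 20 min RT; delta FRET normalized to ADEP and DMSO controls.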
DT40 TDP1 CPT: growth inhibition of DT40 Tdp1-/-;hTDP1 cells with camptothecin (screen for TDP1 inhibitors); chicken DT40 Tdp1-/-;hTDP1 cells + 20 nM CPT, ATP luminescence, 48 h; Potency, µM (top dose mostly 46.2 µM), without a hit: at the top dose activity change, negative = growth inhibition, hits mostly inhibitors; 420,000 tested, 12% active; note: % is set by controls: 0 for no effect and ±100 for the full control effect; nearly all actives have a fitted effect of over 55% in size
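Chicken DT40 Tdp1-/- cells complemented with human TDP1, 400 cells/well, exposed to compounds plus 20 nM camptothecin for at least 48 h at 37 C; viability read as ATP content by CellTiter-Glo luminescence.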
An asterisk follows results filed as active; ? = inconclusive; / = no result shown; [ ] = remark or other dose. Unless noted, calls come from the whole dose curve; as a rule, active = well fitted curve in the direction sought with a large enough effect; inconclusive = small, poorly fitted or top-dose-only effect, or another doubt; inactive = no such curve, though single readings can be large; an effect the other way counts as inactive or inconclusive. Potency is the fitted concentration of half-maximal effect.

SMILES	TDP1 inh	TDP1 cell noCPT	ClpP mod	DT40 TDP1 CPT
CNc1ccccc(C(=O)/C=C/c2ccccc2OC)c1=O	2.5%	14.6µM*	2.0%	18.4µM*
C=CCc1cc(Cl)ccc1OCCN(C)C	-1.9%	-1.5%	-2.5%	-8.7%
O=C(O)c1cc(-c2ccc(/C=C3/SC(=S)N(Cc4ccccc4)C3=O)o2)ccc1Cl	/	16.2%	/	21.9%
CCOC(=O)c1sc(NC(=O)CSc2nc(C)cc(C)n2)c(C#N)c1C	-1.9%	-27.0%	-6.0%	?
O=C(C[C@H]1C/C=C\C[C@H](NC(=O)OCC2c3ccccc3-c3ccccc32)C(=O)OC[C@H]2CCCN2C1=O)NCCO	-14.1%	16.4µM*	-7.1%	11.6µM*
COc1ccc(C(C)=O)cc1CSc1nnc(Nc2ccccc2)s1	3.4%	16.4µM*	0.8%	?
O=C(O)c1ccc2c(c1)C(=O)N([C@@H](Cc1ccc(O)cc1)C(=O)O)C2=O	22.1%	/	/	/
COC(=O)c1cnc(N2CCN(c3ccc(F)cc3)CC2)c2ccccc12	-8.1%	?	?	?
Cc1cccc(N2CCN(C(=O)c3cccc(S(=O)(=O)N4CCOCC4)c3)CC2)c1C	0.2%	?	1.2%	?
COc1ccccc1Cn1c(CNS(=O)(=O)c2ccc(Cl)s2)nc2cccnc21	7.7%	?	-10.9%	?
CC[C@@H]1C=C(C)C[C@H](C)C[C@H](OC)[C@H]2O[C@@](O)(C(=O)C(=O)N3CCCC[C@H]3C(=O)O[C@H](/C(C)=C/[C@@H]3CC[C@@H](O)[C@H](OC)C3)[C@H](C)[C@@H](O)CC1=O)[C@H](C)C[C@@H]2OC	0.0%	/	/	/
COc1ccc(C(=O)Nc2ccc(C(=O)c3ccccc3)cc2)cc1	/	-22.3%	/	-3.0%
CCCn1c(CN2CCN(C(=O)OCC)CC2)nc2cc(NC(=O)CC)ccc21	/	4.61µM*	0.4%	3.26µM*
COc1cccc2sc(N(Cc3cccnc3)C(=O)c3ccc4c(c3)OCCO4)nc12	8.1%	16.4µM*	70.1%	?
COc1ccc(S(=O)(=O)N(C(=O)C(C)C)c2ccc3oc(=O)sc3c2)cc1	7.0%	16.4µM*	-0.7%	10.3µM*
CC(C)C(=O)Nc1nnc(S(=O)(=O)N(C)Cc2ccc(F)cc2)s1	5.6%	-12.4%	-1.3%	-20.7%
O=C(OCC(=O)N1CCc2ccccc21)[C@@H]1CC(O)CN1S(=O)(=O)c1ccc(Cl)cc1 (stereo partly drawn)	-0.4%	?	0.1%	?
COc1ccc(C2=Nc3ccccc3N(C(=O)c3ccc4ncccc4c3)C2C(=O)NC(C)(C)C)cc1 (stereo not drawn)	/	23.1µM*	-10.1%	13µM*
CC(=O)NCCNc1ncnc2ccc(-c3ccc(C(=O)N(C)C)cc3)cc12	11.7%[56.1 µM]	-5.2%	/	4.7%
O=C(c1ccc(Br)s1)N1CCN(C/C=C/c2ccccc2)CC1	1.6%	?	-3.0%	?
Cc1ccccc1-n1c(CSC(=N)N)nc2ccccc2c1=O	1.1%	?	11.2µM*	20.6µM*
COc1ccccc1OC(C)C(=O)Nc1nc(-c2ccc(S(=O)(=O)N3CCOCC3)cc2)cs1 (stereo not drawn)	5.1%	?	-11.0%	?
COc1ccc(-c2noc(-c3ccc(N4CCN(C)CC4)c([N+](=O)[O-])c3)n2)cc1OC	2.9%	3.26µM*	-1.0%	5.17µM*
N#CCN(CC#N)C(=O)C1c2ccccc2Oc2ccccc21	1.4%	?	/	?
CNCCCCOc1ccccc1-c1ccccc1	-2.7%	?	-2.5%	25.9µM*
SMILES	TDP1 inh	TDP1 cell noCPT	ClpP mod	DT40 TDP1 CPT
Cc1occc1-c1nnc(SCC(=O)Nc2nc(-c3ccccc3)cs2)o1	0.7%	?	0.1%	-28.0%
COC(=O)Oc1ccc(/C=N/NC(=O)CSCc2ccc(Cl)cc2)cc1OC	3.5%	11.6µM*	-0.4%	25.9µM*
Nc1nc(N)nc(-c2cc([N+](=O)[O-])ccc2O)n1	56.2µM*	-22.5%	-1.9%	-13.1%
Cc1ccc(NC2CCCN(C(=O)CCc3ccncc3)C2)cc1C (stereo not drawn)	4.1%	-9.6%	-0.4%	-27.8%
CCCCCCCCC1CO1 (stereo not drawn)	8.7%	/	/	/
Cc1ccc(Nc2cc(-c3ccccc3)nc(C)n2)cc1	4.7%	25.9µM*	-15.6%	?
CCN(CC)C(=O)C1=CC(c2ccc3c(c2)OCO3)=NS(=O)(=O)N1C	2.9%	-1.4%	-3.5%	16.5%
COC(=O)[C@@]1(Cc2ccc(F)cc2)[C@H]2c3cc(C(=O)N(C)C)n(CC4CC4)c3C[C@H]2CN1C(=O)c1ccccc1	12.3%	18.4µM*	3.6%	?
Cc1coc2cc3oc(=O)c(CCC(=O)NCc4ccc(Cl)cc4)c(C)c3cc12	4.9%	25.9µM*	?	10.3µM*
Cc1ccc(NC(=O)c2ccc(S(=O)(=O)NCC3CCCO3)cc2)cc1 (stereo not drawn)	6.8%	-16.0%	-0.7%	-14.8%
Cc1ccccc1C1C(C#N)=C2N=C(N)c3c(sc4c3CCCCC4)N2C2=C1C(=O)CC(C)(C)C2 (stereo not drawn)	10.1%	?	-1.8%	18.4µM*
CCC1CCc2sc(C(=O)O)cc2C1 (stereo not drawn)	3.8%	0.6%	-1.7%	0.8%
O=C(Cc1csc(Nc2nc(=S)[nH]c3ccccc23)n1)N1CCN(c2cccc(Cl)c2)CC1	7.7%	14.6µM*	/	14.6µM*
O=C(C1COc2ccccc2O1)N1CCN(c2nc3ccc(F)cc3s2)CC1 (stereo not drawn)	5.2%	20.6µM*	-4.5%	?
Cc1noc(C)c1C(=O)OCC(=O)Nc1ccccc1Oc1ccccc1	2.0%	-18.1%	?	?
CCN(CCn1cccn1)C(=O)c1cc(COc2ccccc2SC)on1	3.5%	?	-1.4%	?
CC(C)c1cc(C(=O)NCc2ccccc2)no1	-0.9%	12.0%	1.0%	-5.4%
Cc1cccc2cc(/C=N/NC(=O)[C@H]3C[C@@H]3c3ccccc3)c(Cl)nc12	/	0.1%	/	-1.5%
O=CNc1cc(-c2ccccc2Oc2ccccc2)cn2c(-c3ccc(F)cc3)cnc12	/	10.3µM*	4.0%	?
NS(=O)(=O)c1ccc(CCNC(=O)c2ccc(NC3=NC4CS(=O)(=O)CC4S3)cc2)cc1 (stereo not drawn)	7.7%	-0.6%	/	18.5%
Cc1c(Cl)cccc1NC(=O)CC(c1ccc(F)cc1)N1Cc2ccccc2C1=O (stereo not drawn)	5.6%	20.6µM*	-2.5%	23.1µM*
COc1ccc(-c2cnc3c(NC(C)=O)cc(-c4ccc(S(C)(=O)=O)cc4)cn23)cc1OC	/	18.4µM*	-15.6%	?
CCOC(=O)c1[nH]c(C)c(CCC(=O)Nc2ccc(Br)c(C)c2)c1C	5.4%	?	-3.5%	?
Cc1ccc(C(=O)/C=C/c2ccc3c(c2)OCO3)o1	5.3%	20.6µM*	-4.8%	18.4µM*
